According to PubChem BioAssay AID588591 (National Center for Advancing Translational Sciences (NCATS), 2011):
Hit rate of the full screen: of about 390,000 compounds, about 4,700 (1.2%) were called active. Entries that show only a call come without a potency. About 4% were inconclusive and are not listed. The call rests on the fitted dose curve; in most records, active means well fitted inhibition curve with a large enough effect; inconclusive means small, poorly fitted or top-dose-only effect, or another doubt; inactive means no such curve, though single readings can be large or run the other way. Only a selection was taken, and actives are over-represented in it overall.

biological target: DNA polymerase eta (Homo sapiens) (UniProt Q9Y253); test: qHTS for Inhibitors of Polymerase Eta; details: recombinant Pol eta, fluorescent DNA replication assay; series mostly up to 114 µM
Procedure, shortened: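 Pol eta at 10 nM preincubated with compounds 15 min at room temperature; reaction started with fluorescent substrate (50 nM final) and read kinetically at 0 and 10 min.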
Potency means the concentration at half of the fitted maximal effect.

Chain of DNA polymerase eta (Homo sapiens) (Q9Y253 whole entry, looked up): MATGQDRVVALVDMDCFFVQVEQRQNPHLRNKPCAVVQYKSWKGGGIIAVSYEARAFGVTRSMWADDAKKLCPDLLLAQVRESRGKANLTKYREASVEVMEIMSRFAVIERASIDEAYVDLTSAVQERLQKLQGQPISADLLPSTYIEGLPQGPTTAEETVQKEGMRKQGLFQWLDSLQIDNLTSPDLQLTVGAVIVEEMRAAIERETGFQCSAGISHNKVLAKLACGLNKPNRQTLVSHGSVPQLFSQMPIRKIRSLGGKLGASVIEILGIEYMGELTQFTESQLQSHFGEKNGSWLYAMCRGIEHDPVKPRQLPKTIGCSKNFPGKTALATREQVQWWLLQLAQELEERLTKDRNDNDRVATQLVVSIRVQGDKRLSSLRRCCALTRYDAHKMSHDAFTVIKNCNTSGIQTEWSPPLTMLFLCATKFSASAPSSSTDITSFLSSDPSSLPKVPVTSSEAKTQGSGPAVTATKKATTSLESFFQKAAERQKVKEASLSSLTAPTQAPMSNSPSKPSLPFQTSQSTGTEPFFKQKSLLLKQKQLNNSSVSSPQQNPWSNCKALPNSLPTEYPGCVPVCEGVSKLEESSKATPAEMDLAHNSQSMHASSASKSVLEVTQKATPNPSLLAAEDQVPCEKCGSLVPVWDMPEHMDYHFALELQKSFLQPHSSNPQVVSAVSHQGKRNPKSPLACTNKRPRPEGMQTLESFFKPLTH

For `Cc1cc(C)cc(NC(=O)CSc2oc(-c3ccccc3)nc2S(=O)(=O)c2ccc(Cl)cc2)c1`, which Potency is on record?
Its Potency is “inactive”.

How did the Potency turn out when `O=C1c2cccc3cccc(c23)N1CN1CCN(c2ccccn2)CC1` was run?
The Potency was “inactive”.

For `CCOC(=O)c1c(C)[nH]c(C)c1S(=O)(=O)N(C)CC(=O)N1CCN(c2ccccc2)CC1`, which Potency is on record?
The Potency was “inactive”.

Which Potency does the source give for `Oc1ccc(-c2nc3ccc(Cl)cn3c2Nc2ccc3c(c2)OCO3)cc1` here?
The Potency was “inactive”.

How did the Potency turn out when `CCOc1ccc(N(Cc2ccccc2)C(=O)c2nc(S(C)(=O)=O)ncc2Cl)cc1` was run?
The Potency was “inactive”.

How did the Potency turn out when `COc1ccccc1NC(=O)C(=O)c1cc(C)n(-c2ccccc2F)c1C` was run?
Its Potency is “inactive”.

For `O=C(COC(=O)c1cc(S(=O)(=O)N2CCOCC2)ccc1Cl)NCCc1ccccc1`, which Potency is on record?
The Potency was “inactive”.

`Cc1cc(C)cc(Oc2c(C(F)(F)F)oc3cc(OCC(=O)O)ccc3c2=O)c1` was tested. Which Potency did it give?
Its Potency is 35.5 µM (active).

Which Potency does the source give for `CC1=C(C(=O)Nc2ccccc2)C(c2ccc(C)cc2)n2nc(SCc3ccccc3C)nc2N1` (configuration not stated) here?
The Potency was “inactive”.

For `CC(C)(C)C1CCc2c(sc(NC(=O)c3ccccc3F)c2C(=O)N2CCCCC2)C1` (configuration not stated), which Potency is on record?
Its Potency is “inactive”.

For `COc1ccc(Cl)cc1-n1c(CCC(=O)O)ccc1-c1ccc(C)cc1`, which Potency is on record?
The Potency was “inactive”.

How did the Potency turn out when `CC(C)c1ccc(NS(=O)(=O)c2ccc3[nH]cc(C(=O)NC4CCCC4)c(=O)c3c2)cc1` was run?
Its Potency is 31.6 µM (active).

With `COc1ccc(C(=O)Nc2cccc(C(=O)OCc3cc(=O)n4c5c(sc4n3)CCCC5)c2)cc1` as the molecule, how does the Potency read?
Its Potency is “inactive”.

With `Cc1ccc(OCC(=O)Nc2ccccc2C(=O)NC2CC2)cc1C` as the molecule, how does the Potency read?
Its Potency is “inactive”.

How did the Potency turn out when `Cc1csc2nc(COC(=O)c3ccc(NC(=O)COc4ccccc4F)cc3)cc(=O)n12` was run?
The Potency was “inactive”.

With `CCOc1ccc(-c2nonc2NC(=O)c2oc3ccc(C)cc3c2C)cc1OCC` as the molecule, how does the Potency read?
Its Potency is “inactive”.

Which Potency does the source give for `CCCN1CN=C(NS(=O)(=O)c2ccc(NC(C)=O)cc2)NC1` here?
Its Potency is “inactive”.

`Cc1ccccc1NC(=O)Cn1cc(C(=O)c2cccs2)c2ccccc21` was tested. Which Potency did it give?
Its Potency is “inactive”.

With `Fc1ccc(C(Nc2ccc(Cl)c(C(F)(F)F)c2)c2nnc(-c3ccccc3)o2)cc1` (configuration not stated) as the molecule, how does the Potency read?
Its Potency is “inactive”.

For `Cc1ccc2c(=O)c(C(=O)c3ccc(Cl)cc3)cn(CC(=O)NC3CCCCC3)c2n1`, which Potency is on record?
The Potency was “inactive”.

For `COc1ccc(CCC(=O)NCc2ccc3c(c2)CCN3C(=O)c2ccc(F)cc2)cc1`, which Potency is on record?
The Potency was “inactive”.

How did the Potency turn out when `Cc1c(Cl)cnc(NC(=O)COC(=O)c2ccc(S(=O)(=O)NCc3ccco3)cc2)c1Cl` was run?
The Potency was “inactive”.

`Cc1oc(-c2ccccc2)nc1Cn1c(SCc2cccc(C(F)(F)F)c2)nc2cccnc21` was tested. Which Potency did it give?
The Potency was “inactive”.

For `CC(=O)c1ccccc1OCc1ccc(C(=O)c2ccccc2)cc1`, which Potency is on record?
The Potency was “inactive”.

With `COc1cc(NS(=O)(=O)c2ccc(NC(=S)NC(=O)c3ccccc3)cc2)nc(OC)n1` as the molecule, how does the Potency read?
Its Potency is “inactive”.

For `COc1ccccc1CNS(=O)(=O)c1cc(Br)cc2c1N(C(C)=O)C(C)C2` (configuration not stated), which Potency is on record?
Its Potency is “inactive”.

Which Potency does the source give for `COCCCn1c(SCC(=O)NC2CCCC2)nnc1-c1ccccc1` here?
Its Potency is “inactive”.

With `Cc1cc(C(=O)Nc2cccc(C(F)(F)F)c2)c2c(C)nn(-c3cccc(F)c3)c2n1` as the molecule, how does the Potency read?
Its Potency is “inactive”.

`CCc1nnc(NC(=O)CSc2nnc(COc3ccc(C#N)cc3)n2-c2ccccc2)s1` was tested. Which Potency did it give?
Its Potency is “inactive”.

`O=C(Nc1nnc(S(=O)(=O)N2CCCc3ccccc32)s1)c1cccc(F)c1` was tested. Which Potency did it give?
The Potency was 50.1 µM (active).

How did the Potency turn out when `Cc1cccc(N(C)C(=O)CS(=O)(=O)c2cccc3nsnc23)c1` was run?
Its Potency is “inactive”.

How did the Potency turn out when `CCOC(=O)c1c(C)[nH]c(C)c1S(=O)(=O)N1CCCC(C(=O)NCc2ccccc2Cl)C1` (configuration not stated) was run?
The Potency was “inactive”.

How did the Potency turn out when `C[C@H](CO)N1C[C@H](C)[C@H](CN(C)C(=O)Nc2ccc(C(F)(F)F)cc2)Oc2c(NC(=O)c3ccncc3)cccc2C1=O` was run?
Its Potency is 89.1 µM (active).

For `COC(=O)c1ccccc1NC(=O)c1cc(-c2ccccc2O)no1`, which Potency is on record?
The Potency was “inactive”.

How did the Potency turn out when `CCN(C(=O)COC(=O)CCC(=O)c1cccs1)C1CCCCC1` was run?
Its Potency is “inactive”.

`O=C(c1ccc(CS(=O)(=O)c2ccccc2)o1)N1CCN(c2ccccc2)CC1` was tested. Which Potency did it give?
Its Potency is 50.1 µM (active).

Which Potency does the source give for `Cc1cccc(NC(=O)c2ccc(F)c(S(=O)(=O)N(C)C3CCCCC3)c2)c1` here?
Its Potency is “inactive”.

Which Potency does the source give for `CC1=C(C(=O)OCc2ccc(C)cc2)C(c2ccccc2Cl)CC(=O)N1` (configuration not stated) here?
The Potency was “inactive”.

`CCCCOC(=O)CSc1ncnc2sc3c(c12)CCC(C)C3` (configuration not stated) was tested. Which Potency did it give?
The Potency was “inactive”.

`Cc1c(C(=O)Nc2ccccn2)oc2ccc(Br)cc12` was tested. Which Potency did it give?
Its Potency is 39.8 µM (active).

`CCN1CCN(C(c2ccc(C)cc2)c2c(O)cc(C)n(Cc3ccco3)c2=O)CC1` (configuration not stated) was tested. Which Potency did it give?
The Potency was “inactive”.

With `CCN(C(=O)Cn1cc(S(=O)(=O)N2CCN(c3ccccc3F)CC2)c2ccccc2c1=O)c1ccc(C)c(C)c1` as the molecule, how does the Potency read?
Its Potency is “inactive”.

How did the Potency turn out when `Cc1ccc(C)c2c1cc(C)c1nnc(SCC(=O)Nc3cccc(C(=O)O)c3)n12` was run?
The Potency was “inactive”.

With `COC(=O)c1cc(S(=O)(=O)N2CCN(c3cc(Cl)ccc3C)CC2)c[nH]1` as the molecule, how does the Potency read?
The Potency was “inactive”.

For `COc1cccc(C(=O)Nc2ccc(-c3cc(C(F)(F)F)nn3-c3ccccc3)cc2)c1`, which Potency is on record?
Its Potency is “inactive”.

With `CCc1nnc(NC(=O)CCC(=O)NCc2ccccc2OC)s1` as the molecule, how does the Potency read?
The Potency was “inactive”.

For `CCN(CC)c1nn2c(=O)c(C(=O)NCCc3ccccc3)cnc2s1`, which Potency is on record?
Its Potency is “inactive”.

How did the Potency turn out when `CCOc1ccc(C(=O)N2CCN(CCc3ccccn3)CC2)cc1` was run?
Its Potency is “inactive”.

Which Potency does the source give for `C=CC1C(OC2OC(CO)C(O)C(O)C2O)OC=C(C(=O)OC)C1CC1CC(=O)CC(CC(=O)CCc2ccc(O)cc2)O1` (configuration not stated) here?
The Potency was “inactive”.

How did the Potency turn out when `CCc1ccccc1NC(=O)Cc1ccc(NC(=O)N2CCCCc3ccccc32)cc1` was run?
Its Potency is “inactive”.

`O=C(COc1ccc2c(C(F)(F)F)cc(=O)oc2c1)Nc1ccc2c(c1)OCCO2` was tested. Which Potency did it give?
The Potency was “inactive”.

`COc1ccc(Cn2c(C(=O)O)c(CNCc3cccc(OC)c3)c3ccc(C)cc32)cc1` was tested. Which Potency did it give?
The Potency was “inactive”.

`O=C(COc1ccc(Cl)cc1)N(Cc1ccco1)Cc1ccco1` was tested. Which Potency did it give?
Its Potency is “inactive”.

How did the Potency turn out when `COC(=O)c1ccc(COc2ccc(/C=C/C(=O)c3ccc(OC)c(CSCC(=O)O)c3)cc2OC)cc1` was run?
Its Potency is 20 µM (active).

`COc1ccc(C(=O)Nc2cccc(/C=C(/CCC(=O)O)c3nc4ccccc4s3)c2)cc1` was tested. Which Potency did it give?
Its Potency is 39.8 µM (active).

For `O=c1cc(-c2ccccc2)[nH]c2nc(Cl)ccc12`, which Potency is on record?
Its Potency is “inactive”.

`CCOC(=O)c1c(C)[nH]c2c1-c1ccccc1C(=O)C2=O` was tested. Which Potency did it give?
Its Potency is 3.16 µM (active).

How did the Potency turn out when `Cc1cccc(NC(=O)NC2(C)CCS(=O)(=O)C2)c1` (configuration not stated) was run?
The Potency was “inactive”.

Which Potency does the source give for `CC(=O)Nc1ccc2c3c(ccc([N+](=O)[O-])c13)CC2` here?
Its Potency is “inactive”.

`Cc1ccccc1CSc1nnc(-c2ccccc2)c(=O)[nH]1` was tested. Which Potency did it give?
Its Potency is “inactive”.

`COc1ccc(Nc2ncc(C(=O)Nc3cc(C)ccc3OC)c3ccccc23)cc1` was tested. Which Potency did it give?
The Potency was “inactive”.

Which Potency does the source give for `Cc1c2cnn(-c3ccccc3)c(=O)c2c(C)n1C(C)C(=O)Nc1ccc(Br)cc1F` (configuration not stated) here?
Its Potency is “inactive”.

`COc1ccc(CC(=O)Nc2ccc(-c3nc4ccccc4s3)c(C)c2)cc1` was tested. Which Potency did it give?
Its Potency is “inactive”.

`COc1ccc(C2(Nc3cccc(F)c3)C(=O)c3ccccc3C2=O)cc1` was tested. Which Potency did it give?
Its Potency is “inactive”.

Which Potency does the source give for `Cc1ccc(SCC(=O)NC(=O)NCc2ccco2)c(C)c1` here?
The Potency was 14.1 µM (active).

`N#Cc1c(-c2ccccc2)nc(SCc2cccc(C(F)(F)F)c2)[nH]c1=O` was tested. Which Potency did it give?
The Potency was 89.1 µM (active).

`COC(=O)c1cnn2c(C(F)(F)F)cc(-c3ccco3)nc12` was tested. Which Potency did it give?
Its Potency is 20 µM (active).
